Assay outcomes as filed in PubChem.
Wnt bcat act: Wnt/beta-catenin pathway activation; Wnt/beta-catenin reporter cell assay, activator, plate reader; activation, % at 9.35 µM; 300,000 compounds, 1.2% hits; in the data active means activation above about 30%, passing the limit was not always enough;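 further: 0% = neutral control wells and 100% = positive control wells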
MITF TRPM1 HTS: activators of MITF-driven TRPM1 promoter activity in SK-MEL-5 cells; activation, % at 12.5 µM; 300,000 compounds, 0.75% hits; SK-MEL-5 TRPM1-promoter luciferase, 24 h; % of positive control, neutral wells = 0; AID 588334;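 active means mean activation of at least 80% with every replicate also reaching 80%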;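 further: 0% = neutral control wells and 100% = parthenolide positive control wells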
GSIS activator: GLuc luminescence reporter in INS-1E cells, primary screen for activators of glucose-dependent secretion of insulin | activation, % at 16.6 µM | AID 743287 | 370,000 compounds, 0.61% hits | INS-1E GLuc reporter insulin secretion, 2-3 h;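 active means lowest replicate activation of at least 40%, so every replicate reaches that level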;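 further: 0% = median of neutral control wells and 100% = median of IBMX positive control wells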
CFTR F508del cor: CFTR F508del correction in bronchial cells. AID 720511. CFBE cells, YFP halide quenching; stimulated with forskolin plus potentiator P3; % fluorescence drop versus neutral controls. 350,000 compounds, 0.36% hits. activity (quench increase), % at 7.58 µM;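 active means mean added fluorescence quench of at least 8% versus neutral control, with both replicates also reaching 8%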;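 further: cells transiently co-express mutant CFTR-F508del with the halide-sensitive YFP; corrector assay measuring rescue of mutant channel to the surface after 24 h compound exposure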
Env fusion inh: HIV envelope-mediated fusion inhibition; 360,000 compounds, 1.1% hits; inhibition, % at 12.3 µM; HeLa-JRFL Env/CEM21 cell fusion, luciferase;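 active means mean replicate inhibition score of at least 50 and every replicate individually at or above 50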;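 further: 0% = plate neutral controls and 100% = maraviroc near 300 nM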
An asterisk follows results filed as active; i = inactive; · = not tested or not shown; [ ] = dose if it differs, or a comment. Sampled rows, rich in hits. Any-hit rate of the full collection: about 2.7%.

SMILES	Wnt bcat act	MITF TRPM1 HTS	GSIS activator	CFTR F508del cor	Env fusion inh
COc1ccc(C(=O)CN2C(=O)c3ccccc3S2(=O)=O)cc1	-4	·	22	1	72*
O=C(Nc1ccc(Br)cn1)c1ccc(Br)s1	38*	21	4	-2	-290
O=C(Cn1nnc2ccccc21)c1ccc(Cl)cc1	45*	74	27	-3	-34
Cc1ccc(OCc2cc(C(=O)NCC(C)(C)N3CCOCC3)no2)cc1C	47*	121*	-40	-5	-69
c1csc(-c2nc(N3CCCCC3)no2)c1	35*	81*	2	-3	-74
COc1cc2c(c(Br)c1N)-c1cc(Br)c(N)cc1C2=O	0	·	·	8.5*	1
C[C@H](CO)N1C[C@H](C)[C@H](CN(C)C(=O)Nc2ccc(C(F)(F)F)cc2)OCCCC[C@H](C)Oc2ccc(NC(=O)Cc3ccccc3)cc2C1=O	·	·	-3	0	-72[16.7 µM]
Cc1ccc(S(=O)(=O)N2C[C@H]3[C@H]4C(=O)N(C5CCCCC5)C(=O)[C@H]4CC(=O)[C@H]3[C@@H]2c2ccccc2Cl)cc1	-2	·	-13	0	59*
CCC(=O)Nc1ccc(Br)cn1	-1	-5	3	-4	12
O=C(C[C@H]1CC[C@@H]2[C@H](COC[C@H](O)CN2Cc2cccc(Cl)c2)O1)NCC1CCCCC1	·	·	-9	1	20[16.7 µM]
CCOc1ccc(C2C(C(=O)c3ccco3)=C(O)C(=O)N2Cc2cccnc2)cc1 (stereo not given)	35*	·	·	·	-9
C/C=C/c1ccc2c(c1)O[C@@H](CN(C)C(=O)NC(C)C)[C@@H](C)CN([C@H](C)CO)S2(=O)=O	·	·	7	0	-4[16.7 µM]
CC1=C2[C@@H](c3ccccc3)OB(O)C[C@@H]2[C@@H]2C(=O)N(Cc3ccccc3)C(=O)[C@@H]2C1	·	·	·	-1	17[16.7 µM]
CCOC(=O)c1cnc(SCc2ccccc2)nc1N	·	107*	·	·	-77
O=C(c1ccc(Cl)c([N+](=O)[O-])c1)N(Cc1ccco1)C1CCS(=O)(=O)C1 (stereo not given)	-2	7	43*	0	4
CCCCNC(=O)N(O)C1N(/N=C/c2ccccc2F)C(=S)SC1(C)C (stereo not given)	-2	·	-13	-7	81*
CN(C)C(=O)c1ccc(-c2ccc3c(c2)[C@H]2[C@H](CCN2C(=O)C2CCC2)[C@H](CO)N3C)cc1	·	·	-11	-2	·
CCN(CC)c1ccc(/C=N/NC(=O)OC(C)(C)C)cc1	59*	76	8	·	-11
Cc1cccc(NC(=S)NNC(=O)c2csc(C(C)C)c2)c1	50*	·	·	·	-131
CCc1ccc(NC(=O)c2noc3c2CCc2ccccc2-3)cc1	33*	·	·	·	-87
COc1ccc(-c2cc(=O)c3cc(C)ccc3[nH]2)cc1	45*	107*	12	-3	-104
CCS(=O)(=O)Nc1ccc2c(c1)C(=O)N(C)C[C@H](OC)[C@H](C)CN(C(=O)COC)[C@H](C)CO2	·	·	4	0	4[16.7 µM]
C[C@@H]1CCCCO[C@H](CN(C)Cc2ccncc2)[C@H](C)CN([C@@H](C)CO)C(=O)c2cc(NS(=O)(=O)c3ccc(F)cc3)ccc2O1	·	·	-7	0	4[16.7 µM]
CC(=O)Nc1ccc2c(c1)CC(=O)N(C)C[C@@H](C)[C@H](CN(C)C(C)=O)O2	·	·	4	·	·
C[C@H]1CN([C@@H](C)CO)C(=O)c2cc(NS(=O)(=O)c3cn(C)cn3)ccc2O[C@H]1CN(C)Cc1ccc(C(F)(F)F)cc1	·	·	7	1	-1[16.7 µM]
SMILES	Wnt bcat act	MITF TRPM1 HTS	GSIS activator	CFTR F508del cor	Env fusion inh
CO[C@H]1CN(C)C(=O)c2ccc(NS(C)(=O)=O)cc2OC[C@H](C)N(C(=O)C2CCOCC2)C[C@@H]1C	·	·	-4	-2	16[16.7 µM]
O=C(NCCC1=CCCCC1)c1ccc(Cl)c(S(=O)(=O)N2CCOCC2)c1	-1	1	·	·	43
C[C@H]1CN([C@@H](C)CO)C(=O)c2cc(C#CCN(C)C)cnc2O[C@H]1CN(C)S(=O)(=O)c1cn(C)cn1	·	·	20	-2	-12[16.7 µM]
O=C1CSC(c2ccccn2)N1c1ccc(Br)cc1 (stereo not given)	3	-13	43*	3	-26
O=C(Nc1ccc(F)cc1)c1sccc1SCc1cccc(C(F)(F)F)c1	·	6	-25	·	31
Cn1cc(CNCc2ccc(OC(F)(F)F)cc2)c(-c2ccc3c(c2)OCCO3)n1	-3	10	-57	3	-7
Cc1cccc(C)c1NC(=O)C1(C)CN(S(C)(=O)=O)CC(=O)N1CCc1ccccc1F (stereo not given)	-2	·	2	-3	57*
CC(C)(C)c1ccc(C(=O)Nc2cccc([N+](=O)[O-])c2)cc1	·	88*	-20	·	-496
COc1ccc(-c2cn(CCNC(=O)[C@H](Cc3ccccc3)NS(=O)(=O)c3ccc(C)cc3)nn2)cc1OC	·	·	·	-1	-10[16.7 µM]
O=[N+]([O-])c1ccccc1S(=O)(=O)Nc1ccc(-c2ccc(N3CCOCC3)nn2)cc1	-3	16	71*	-4	-35
Cc1noc(C)c1NC(=O)N(C)C[C@@H]1Oc2ccc(NC(=O)Cc3cn(C)c4ccccc34)cc2C(=O)N([C@H](C)CO)C[C@H]1C	·	·	20	1	·
Cc1ccccc1Nc1sc(C(=O)Nc2cccc(Cl)c2)c(N)c1C(N)=O	52*	17	5	1	6
COc1ccccc1N1CCN(/N=C\c2ccccc2)CC1	3	·	-3	-2	-35
O=C(C1CCCN(S(=O)(=O)c2ccc(F)cc2)C1)N1CCOCC1 (stereo not given)	43*	60	3	1	-35
CCN(C[C@H]1N[C@@](CC)(C(=O)OC)[C@H]2C(=O)N(Cc3ccccc3)C(=O)[C@@H]12)C(=O)Nc1ccc(Cl)cc1	0	2	-30	0	86*
Cc1ccc(S(=O)(=O)/N=C(/NNC(=O)c2cccc(Cl)c2)c2ccccc2)cc1	25	44	16	2	-76
O[C@H]1C[C@H](c2ccccc2)N(CC2CCCCC2)C[C@@H]1n1cc(C2CC2)nn1	-4	·	143*	-6	-36
C=CS(=O)(=O)N(Cc1ccccc1Br)[C@H](CO)Cc1ccccc1	-12	-17	-27	-2	50
Nc1[nH]n(-c2ccccc2)c(=O)c1N=Nc1ccc2c(c1)OCCO2	34*	61	12	-1	-123
S=C(Nc1ccccc1)Nc1nc2ccccc2n1CCOc1ccc(Br)cc1	-9	3	28	·	21
Cc1cccn2c(=O)c3cc(C(=O)NCC(C)C)sc3nc12	0	10	10	-3	-9
Clc1ccccc1CSc1nnc(-c2ccccn2)n1Cc1ccco1	·	·	·	·	66*
CCSc1nnc(NC(=O)c2ccccc2)s1	23	104*	10	·	-31
C[C@H]1CN([C@@H](C)CO)C(=O)c2cccc(NS(=O)(=O)c3cn(C)cn3)c2O[C@@H]1CN(C)S(=O)(=O)c1ccc(Cl)cc1	·	·	1	0	-18[16.7 µM]
COC(=O)c1ccccc1NC(=O)Nc1ccc(Br)cn1	3	4	16	-1	0
O=S(=O)(c1ccccc1F)N1CC[C@@H]2[C@H]1c1cc(-c3ccc(F)cc3)ccc1N[C@@H]2CO	·	·	6	2	·
O=C(C[C@H]1CC[C@H](NC(=O)c2ccncc2)[C@H](CO)O1)Nc1ccc(-c2ccccc2)cc1	·	·	6	1	·
CS(=O)(=O)N1N=C(c2ccc(Br)cc2)CC1c1cccs1 (stereo not given)	·	21	·	·	·
